# Records with an inconclusive call do not appear. Calls of active or inactive are those of the source. The calls were made as follows: active = hit-call score of the fitted dose curve at least 0.9, where 1 is the maximum; inconclusive = response in the unintended direction; inactive = score below 0.9.
# Target: Hepatocyte nuclear factor 4-alpha (Homo sapiens) (UniProt P41235)
# Test: ATG_HNF4a_TRANS: Attagene TRANS-FACTORIAL HepG2 Assay for human Hepatocyte Nuclear Factor 4 alpha (HNF4a) (AID 2282982)
# Conditions: HepG2 HNF4a transactivation reporter, mRNA readout
# Protocol: ATG_TRANS is a cell-based, multiplexed-readout assay that uses HepG2, a human liver cell line, with measurements taken at 24 hours after chemical dosing in a 24-well plate.ATG_HNF4a_TRANS is one of 30 assay component(s) measured or calculated from the ATG_TRANS assay. It is designed to make measurements of mRNA induction, a form of inducible reporter, as detected with fluorescence intensity signals by Reverse transcription polymerase chain reaction (RT-PCR) and Capillary electrophoresis technology.Data from the assay component ATG_HNF4a_TRANS was analyzed into 1 assay endpoint. This assay endpoint, ATG_HNF4a_TRANS, was analyzed in the positive analysis fitting direction relative to DMSO as the negative control and baseline of activity. Using a type of inducible reporter, measures of mRNA for gain-of-signal activity can be used to understand the reporter gene at the transcription factor-level as they relate to the gene HNF4A. Furthermore, this assay endpoint can be referred to as a primary readout, because this assay has produced multiple assay endpoints where this one serves a reporter gene function. To generalize the intended target to other relatable targets, this assay endpoint is annotated to the nuclear receptor intended target family, where the subfamily is orphan.
# Human liver HepG2 cells are transiently transfected with multiple reporter transcription units (MRTUs) in 6-well plates using FuGene 6 reagent (Roche; 3 ml FuGene/1 mg DNA). The MRTU constructs are regulated by a cis-regulating element (promoter). […] A major difference between the CIS and TRANS system is that in CIS activities of endogenous TFs are measured, whereas the TRANS assay evaluates changes in activities of exogenous, chimeric NR-Gal4 proteins. […] At the end of 24 hour incubation, total RNA was isolated using TriZol reagent (Invitrogen). The isolated RNA is then reverse-transcribed using oligo(dT) primer and Mo-MLV reverse transcriptase (Invitrogen) with DNAse I (Ambion) treatment for 30 min. The one-tenth of the produced cDNA was amplified by PCR using Taq DNA polymerase (Invitrogen) and two reporter sequence-specific primers. The PCR products were fluorescently labeled by primer extension with 6-arboxyfluorescein (6-FAM) 5'-labeled reporter sequence-specific primer (2 min at 95 C, 20 s at 68 C and 10 min at 72 C) and these products were digested with 5U of HpaI (New England Biolabs) for 2h at 37 C. The fragments were purified using Qiaquick PCR columns (Qiagen), analyzed on an ABI 3130xL genetic analyzer (Applied Biosystems) with peak positions identified by using a set of X-rhodamine (ROX)-labeled MapMarker1000 molecular weight standards (BioVentures). The raw capillary electrophoresis data was processed using Attagraph software (Attagene).
# Sequence of Hepatocyte nuclear factor 4-alpha (Homo sapiens) (P41235 whole entry, looked up): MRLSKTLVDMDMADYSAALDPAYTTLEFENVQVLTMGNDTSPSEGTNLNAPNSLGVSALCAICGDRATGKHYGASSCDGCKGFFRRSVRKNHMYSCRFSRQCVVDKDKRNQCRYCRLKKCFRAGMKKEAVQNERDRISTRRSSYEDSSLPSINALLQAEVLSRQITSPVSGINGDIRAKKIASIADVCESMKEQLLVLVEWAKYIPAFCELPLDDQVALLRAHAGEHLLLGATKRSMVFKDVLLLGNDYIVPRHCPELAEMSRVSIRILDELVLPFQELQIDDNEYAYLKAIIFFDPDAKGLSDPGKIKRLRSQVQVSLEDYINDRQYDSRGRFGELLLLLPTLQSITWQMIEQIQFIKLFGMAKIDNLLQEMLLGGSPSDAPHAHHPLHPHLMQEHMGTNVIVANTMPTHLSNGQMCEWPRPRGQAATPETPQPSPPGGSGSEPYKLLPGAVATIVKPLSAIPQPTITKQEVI
row,Structure (SMILES),outcome
1,Nc1ccc(Sc2ccc(N)cc2)cc1,inactive
2,COC(N)=O,inactive
3,O=C(O)C(F)(OC(F)(F)C(F)(F)C(F)(F)F)C(F)(F)F (stereo not given),inactive
4,CCCCN(CC)C(=O)SCCC,inactive
5,COCCOCCO,inactive
6,O=c1ssc(Cl)c1Cl,inactive
7,O=NN1CCCC1,inactive
8,CCCCN(CCCC)N=O,inactive
9,N#Cc1ccc(O)cc1,inactive
10,CCC1(c2ccccc2)C(=O)N=C(O)NC1=O (stereo not given),inactive
11,CC(O)C(F)(F)C(F)(F)F (stereo not given),inactive
12,OCC(F)(F)OC(F)(F)C(F)(F)OC(F)(F)C(F)(F)OC(F)(F)F,inactive
13,Cc1ccc2c(c1N)C(=O)c1ccccc1C2=O,inactive
14,CC1=C(C(=O)Nc2ccccc2)S(=O)(=O)CCO1,inactive
15,Nc1ccc([N+](=O)[O-])cc1Cl,inactive
16,CNC(=O)Oc1ccc(N(C)C)c(C)c1,inactive
17,CCNc1nc(Cl)nc(NC(C)(C)C)n1,inactive
18,CCN(CC)c1ccccc1,inactive
19,Cc1ccc([N+](=O)[O-])cc1C,inactive
20,O=C(O)CF,inactive

row,Structure (SMILES),outcome
1,CCOP(=S)(NC(C)C)Oc1ccccc1C(=O)OC(C)C (stereo not given),inactive
2,CCCCOCCOP(=O)(OCCOCCCC)OCCOCCCC,inactive
3,c1ccc2c(c1)Nc1ccccc1S2,inactive
4,CCCCOCC1CO1 (stereo not given),inactive
5,N#Cc1c(-c2ccc(Cl)cc2)[nH]c(C(F)(F)F)c1Br,inactive
6,O=S(=O)(c1ccc(O)cc1)c1ccc(O)cc1,inactive
7,CCOP(=S)(OCC)SCS(=O)(=O)CC,inactive
8,CCCCC(CC)COP(=O)(Oc1ccccc1)Oc1ccccc1 (stereo not given),inactive
9,CCOP(=S)(OCC)SCSc1ccc(Cl)cc1,inactive
10,O=S(=O)(F)C(F)(F)C(F)(F)C(F)(F)C(F)(F)C(F)(F)C(F)(F)C(F)(F)C(F)(F)F,inactive
11,C=CC(=O)OCC(F)(F)C(F)F,inactive
12,Cc1cccc(N)c1,inactive
13,O=C(O)C1C(C(=O)O)C2(Cl)C(Cl)=C(Cl)C1(Cl)C2(Cl)Cl (stereo not given),inactive
14,OCC1CO1 (stereo not given),inactive
15,COC(=O)C(F)(F)C(F)(F)OC(F)(C(F)(F)F)C(F)(F)OC(F)=C(F)F (stereo not given),inactive
16,FC(F)(F)c1ccc(Cl)cc1,inactive
17,CC(C)Nc1ccc(Nc2ccccc2)cc1,inactive
18,CCN(CC)C1CCCCC1,inactive
19,OCC(F)(F)OC(F)(F)C(F)(F)OC(F)(F)C(F)(F)OC(F)(F)CO,inactive
20,CC(O)C#N (stereo not given),inactive

# Source: PubChem BioAssay (EPA / NIEHS)
